Screens from PubChem.
Sampled rows, rich in hits. Any-hit rate of the full collection: about 1.7%.
GLP-1R agonist: qHTS of GLP-1 Receptor Agonists; HEK293 GLP-1R CRE-luciferase, luminescence, 4-6 h; cells express a hypersensitive GLP-1R form; Potency, µM (titrated, usually from 45.6 µM), inactives show at the top dose activation, most hits filed as activators; actives 0.007% (n = 380,000); AID 624172, 2012; note: % of control where 0% means no effect
Target sequence (P43220 whole entry, looked up): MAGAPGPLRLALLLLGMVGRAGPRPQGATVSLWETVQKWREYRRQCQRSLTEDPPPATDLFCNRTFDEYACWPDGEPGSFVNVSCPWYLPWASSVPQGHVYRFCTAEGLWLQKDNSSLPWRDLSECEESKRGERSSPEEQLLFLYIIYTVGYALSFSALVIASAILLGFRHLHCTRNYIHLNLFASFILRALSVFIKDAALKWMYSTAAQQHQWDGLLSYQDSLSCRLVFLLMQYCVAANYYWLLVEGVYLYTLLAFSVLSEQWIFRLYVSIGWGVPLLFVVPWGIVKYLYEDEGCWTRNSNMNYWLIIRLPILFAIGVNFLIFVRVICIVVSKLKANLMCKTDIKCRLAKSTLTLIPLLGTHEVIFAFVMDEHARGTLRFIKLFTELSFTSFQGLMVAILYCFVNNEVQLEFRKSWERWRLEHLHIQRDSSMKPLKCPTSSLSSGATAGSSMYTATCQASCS
GLP1R cytotox: qHTS of GLP-1 Receptor Inverse Agonists: Cytotox Screen. HEK293 cAMP-luciferase reporter cells, luminescence, 24 h. Potency, µM (doses to about 38.3 µM), for inactives: at the highest dose activity change, negative = inhibition, hits mostly inhibitors. actives 0.13% (n = 410,000). AID 624418, 2012;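 note: loss of luciferase light is scored as toxicity; % is set by controls: 0 for no effect and ±100 for the full control effect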
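Quantitative HTS format, 1536 wells, 200 cells/uL seeded. Compounds: 23 nL, 24 h, 37 °C. Detection: luciferase reagent, luminescence at 12 min RT; decreased signal taken as cytotoxic.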
GLP1R inv ag: qHTS of GLP-1 Receptor Inverse Agonists (Inhibition Mode). Glucagon-like peptide 1 receptor (Homo sapiens), P43220. actives 1.6% (n = 410,000). Potency, µM (top dose mostly 38.3 µM), without a hit: at the highest dose activity change, negative = inhibition, hits mostly inhibitors. HEK293 GLP-1R CRE-luciferase, luminescence, 24 h; GLP-1R form is constitutively active; note: % is set by controls: 0 for no effect and ±100 for the full control effect; nearly all actives have a fitted effect of over 55% in size
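Readout was luciferase luminescence, measured 12 min after detection reagent at room temperature. Beforehand, GLP-1R reporter HEK293 cells had sat 12 h, then received compounds for 24 hr at 37 deg C.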
An asterisk follows results filed as active; ? = inconclusive; . = not tested or not shown; [ ] = another dose, or the depositor's remark. Calls come from the whole dose curve; as a rule, active = well fitted curve in the direction sought with a large enough effect; inconclusive = small, poorly fitted or top-dose-only effect, or another doubt; inactive = no such curve, though single readings can be large; an effect the other way counts as inactive or inconclusive. Potency is the fitted concentration of half-maximal effect.

SMILES	GLP-1R agonist	GLP1R cytotox	GLP1R inv ag
Cc1nc2ccccc2c2oc(C(=O)Nc3ccc(C(C)C)cc3)cc12	-2%	-29%	7.9µM*
Cc1ccc(S(=O)(=O)CC(=O)N(CCCN2CCOCC2)c2nc3c(F)cccc3s2)cc1	0%	-18%	37%
Cc1ccc(NC(=O)C2(C)CCN2C(=O)c2ccccc2CCc2ccccc2)cc1C (stereo not drawn)	2%	-5%	2.8µM*
COc1ccccc1C1=CC(=O)CC(C)(C)C1=O	-4%	-2%	15%
O=C(CCCOc1ccc(Cl)cc1Cl)N1CCN(c2ccccn2)CC1	8%	1%	0%
Nc1cc(=O)[nH]c(SCC(=O)Nc2cc(S(=O)(=O)N3CCCCCC3)ccc2Cl)n1	-5%	-1%	12%
CCOc1ccc(CN2CCN(Cc3ccc4c(c3)c3ccccc3n4CC)CC2)cc1	.	-21%	6.3µM*
O=C(CN(Cc1ccccc1)S(=O)(=O)c1ccccc1)N/N=C/c1ccc2c(c1)OCO2	6%	?	30%
CCCC(=O)Nc1nnc(SCC)s1	1%	2%	2%
COc1ccc(-c2nc3sc(CCNC(=O)C(=O)Nc4cc(C)cc(C)c4)c(C)n3n2)cc1	.	-13%	14%
CCOc1ccc(CCN2C(=S)N([C@@H](CC(C)C)CN3CCCC3CN3C(=S)NC[C@@H]3Cc3ccc(O)cc3)C[C@@H]2Cc2ccccc2)cc1 (stereo partly drawn)	-1%	1%	11µM*
O=C(c1cc2cc([N+](=O)[O-])ccc2oc1=O)N1CCN(C2CCCCC2)CC1	-5%	-12%	-4%
Cc1cccc(NC(=O)CSc2nc3ccccc3c3nc(CCn4cncc4C)nn23)c1	.	-3%	?
CC(NC(=O)CSCc1ccc(Br)cc1)c1ccccc1 (stereo not drawn)	14%	1%	7.1µM*
O=C(CC1Sc2ccccc2NC1=O)NNc1cccc(Cl)c1Cl (stereo not drawn)	2%	-9%	2µM*
CCN(CC)c1ccc(C(=C2C=CC(=[N+](CC)CC)C=C2)c2ccccc2)cc1	-5%	5µM*	?
COc1ccc(C(C)=O)cc1CC(=O)Nc1ccccc1-c1ccccc1	-4%	-5%	6%
O=[N+]([O-])c1cc(Cl)ccc1Sc1cccc2cccnc12	5%	-12%	1%
CN1/C(=C\C(=S)NC(=O)c2ccccc2Cl)C(C)(C)c2ccccc21	3%	8%	-14%
Cc1ccc(C(=O)NNC(=O)COC(=O)COc2ccccc2C#N)cc1	-1%	?	-3%
CCCC(=O)Nc1ccc(C(=O)Nc2cc(C(F)(F)F)ccc2Cl)cc1	-2%	?	6.3µM*
COc1ccc(C)cc1NC(=O)N1CCC(CN2CCOCC2)CC1	.	0%	11%
O=C(c1ccc(N2CCCC2)c([N+](=O)[O-])c1)N1CCc2ccccc2C1	29%	-35%	4.5µM*
O=C(c1ccco1)N1CCN(S(=O)(=O)c2ccc(C3CCCCC3)cc2)CC1	-1%	-3%	19%
CCCN1C(C(=O)c2ccccc2)=C(OC(=O)c2ccc(C)cc2)c2ccccc2S1(=O)=O	.	-3%	?
SMILES	GLP-1R agonist	GLP1R cytotox	GLP1R inv ag
Cc1ccsc1C(=O)N(c1nc2ccccc2s1)c1c(C)cccc1C	-7%	0%	7.9µM*
O=C1[C@H]2[C@@H](c3ccc(F)cc3)N3C(=O)N(c4cccc(Br)c4)C(=O)[C@@]3(Cc3ccccc3)[C@H]2C(=O)N1C1CCCCC1	0%	7%	2.8µM*
CCCCCCCCN1C(=O)[C@H](CC(=O)NCc2ccccc2)C[C@@]2(C(=O)OC)CCCCC=C12	2%	-13%	?
O=[N+]([O-])c1cc(-c2csc(NCCc3nc4cc(Cl)c(Cl)cc4n3CCCO)n2)ccc1Cl	0%	?	14µM*
CCC(C)C1OC2(C=CC1C)CC1CC(C/C=C(\C)C(OC3CC(OC)C(OC4CC(OC)C(NC(C)=O)C(C)O4)C(C)O3)C(C)/C=C/C=C3\COC4C(O)C(C)=CC(C(=O)O1)C34O)O2 (stereo not drawn) (tested in a mixture with another compound)	1%	.	.
O=c1c2oc3ccccc3c2n(Cc2cccc(F)c2)c(=O)n1Cc1ccc2c(c1)OCO2	.	3%	3%
COc1cc2ccccc2cc1C(=O)O	2%	1%	3%
CCOc1ccc(C(C)C)cc1S(=O)(=O)N1CCN(C(=O)c2ccco2)CC1	12%	2%	-21%
COc1ccccc1-c1c(-c2ccc(O)cc2O)n[nH]c1C(F)(F)F	-3%	-15%	11µM*
CCC(C(=O)Nc1cccc(S(=O)(=O)N(C)c2ccccc2)c1)c1ccccc1 (stereo not drawn)	-3%	5%	7.1µM*
Cc1nn(CC(=O)N2CCN(c3cccc(C(F)(F)F)c3)CC2)c(=O)c2cccn12	0%	-5%	?
Cc1ccc(OCC(=O)OC2=C(C(=O)c3ccccc3)N(C)S(=O)(=O)c3ccccc32)cc1	.	0%	-17%
Cc1oc2ccc(O)c(CN(C)Cc3ccccc3)c2c1C(=O)Nc1ccccc1	.	-11%	?
CCCCCCSc1nnc(-c2cnn(-c3ccccc3)c2-n2cccc2)n1C	-3%	?	4.5µM*
OCCC1CN(Cc2nc(-c3ccc(F)cc3)cs2)CCN1CCc1ccccc1 (stereo not drawn)	-1%	-14%	?
Cc1c(C)c2ccc(OCC(=O)NCCN3CCOCC3)c(C)c2oc1=O	-5%	4%	116%
Cc1[nH]ccc2cc3nc4ccccc4c3cc12	-2%	-1%	10µM*
COc1ccccc1N(C)S(=O)(=O)c1ccc(C(=O)Nc2cccc(Br)c2)cc1	5%	-21%	?
O=C(OCc1cn([C@@H]2CN(C(=O)C3CCCCC3)[C@@H](c3ccccc3)C[C@H]2O)nn1)c1ccccc1	-4%	-13%	-4%
COc1ccccc1CNc1nc(NCCOc2ccccc2)c2sccc2n1	-7%	?	?
Cc1ccccc1OCCCn1c(CCNC(=O)C2CCCCC2)nc2ccccc21	.	-2%	-5%
CN1C(=O)c2ccccc2Sc2ccc(NC(=O)NCc3cccc(Cl)c3)cc21	.	-26%	?
CCCCNC(=S)NNC(=O)CCn1cc(C)cn1	-1%	?	7.9µM*
CN(Cc1ccccc1)CC(O)COc1ccc(CNCc2ccc(Cl)s2)cc1 (stereo not drawn)	26%	-33%	4.5µM*
C#CCOc1ccc(CNC[C@H]2O[C@@H](n3cnc4c(N)ncnc43)[C@H](O)[C@@H]2O)cc1	-2%	13%	14%
SMILES	GLP-1R agonist	GLP1R cytotox	GLP1R inv ag
C/C(=N/Nc1ccc([N+](=O)[O-])cc1)c1ccc(C)cc1C	-14%	-28%	-22%
CCCNC(=S)N1CCN(C(c2ccccc2)c2ccccc2)CC1	13%	-7%	?
Cc1cc2ncn(CCC(=O)NC(C)(C)C)c2cc1C	3%	18%	4%
COC(=O)c1sc(S(=O)(=O)N2CCN(c3ccccc3F)CC2)c(C(=O)OC)c1C	21%	?	11µM*
Cc1nn2c(N3CCOCC3)cc(C(C)C)nc2c1-c1ccccc1	-3%	4%	11%
COc1ccc(C(=O)Nc2oc(-c3ccccc3)c(-c3ccccc3)c2C#N)cc1	-1%	-2%	?
O=C(c1cc(-c2ccccc2Cl)nc2ccccc12)N1CCC1	3%	-11%	7%
Cc1cccc(-c2cnc(C(O)c3ccc(F)c(C)c3)[nH]2)c1 (stereo not drawn)	-1%	7%	-17%
